Experimental data from the supplement of paper PMC3334620.
Whole data set: some 33,000 sequences, median “E-score (-0.5 to 0.5)” near -0.017, cut for the highest 2% near 0.3. The full list was thinned out, with the highest values kept by preference.

The sequences below were run against T1, Sut1 (UniProt P53032) (assay: PBM E-score (8-mer binding enrichment) (E-score (-0.5 to 0.5)); higher = stronger / more preferred TF binding). Conditions: protein concentration: 200 nM; construct: GST-full length.
T1 sequence: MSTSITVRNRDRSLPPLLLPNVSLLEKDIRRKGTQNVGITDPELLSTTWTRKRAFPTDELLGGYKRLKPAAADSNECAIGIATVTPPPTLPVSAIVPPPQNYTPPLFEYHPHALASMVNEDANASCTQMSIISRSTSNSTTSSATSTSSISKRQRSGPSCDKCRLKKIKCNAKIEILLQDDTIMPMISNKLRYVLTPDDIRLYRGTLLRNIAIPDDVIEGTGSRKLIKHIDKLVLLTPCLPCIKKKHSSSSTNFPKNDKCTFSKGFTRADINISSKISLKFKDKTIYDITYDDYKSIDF
Summary of the method: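 For each ungapped eight-base word taken together with its reverse complement, the Universal PBM Analysis Suite assigned an E-score. Binding data came from GST-tagged yeast transcription factors, applied at about 100-200 nM, on universal all-10-mer Agilent arrays made double-stranded by primer extension. Fluorescent anti-GST marked bound protein, and scans were normalised with masliner.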

Sequence | PBM E-score
ATTCGGAA | 0.262
GGTCCCGA | 0.093
AGTATAAC | 0.185
TAATATCA | 0.306
GGTGCAAA | 0.0509
CGGGAGAG | -0.0788
GAACCGAA | 0.13
CGGAGCGC | 0.118
AGCAGGTC | -0.176
TAATAATA | 0.282
GGACATCA | 0.3
GGGGGCAA | -0.211
ACATCTGC | -0.193
GGGACAAC | -0.231
ACCTTGAC | -0.143
AGAGTTAC | -0.117
AAATAATG | 0.297
ACTCGGCG | 0.0415
CGAGGAAG | 0.0543
ATGGGGAA | -0.0455
AAAAATTA | 0.228
GTACAAAC | 0.0652
CATATTAA | 0.183
AAGTCGGA | 0.226
AACAATAT | 0.331

Sequence | PBM E-score
GCTCCGAA | 0.439
TCCGAGCA | 0.307
GTCCGAAA | 0.447
GGGAATAA | 0.233
GACGCCGC | -0.221
TATGAACA | 0.0917
GCCAAGCC | -0.0191
TCCGTAGA | 0.361
GACTCATA | 0.0779
AGCTCAAG | -0.092
CCGATTGC | 0.109
GCGGCCCA | 0.00935
GGAGTTAA | 0.337
TACCGGGA | 0.229
CGCGGAGA | 0.387
CCTCAAGA | -0.113
CATCGGAA | 0.269
AATATAGC | 0.0924
AACTATAA | 0.204
ACTACTCT | -0.0164
CTCGGAGC | 0.389
GAAATCCC | -0.0066
CTCCGCGA | 0.35
CGATGAGC | -0.0442
ACTCATAC | 0.0873

Sequence | PBM E-score
CTCCGAAC | 0.468
ATCAGATG | -0.0902
ACCTTTGG | -0.287
TCCCCGAA | 0.228
CGGAGCAC | 0.175
GGACTTTA | 0.347
ACTGCAAG | -0.0394
AACTGTCG | 0.00476
GAGCCACC | -0.264
CAGCAAAG | -0.0349
CACCCCGA | 0.134
AATTCCAT | 0.0698
CTAACTGA | 0.0767
CCTTTGAA | -0.0516
AGGCTGAC | -0.245
ATAAAGAT | 0.328
CATAACAC | 0.0299
CAGTCGGA | 0.204
ATTGAATC | 0.00919
AAGCCAGG | -0.253
CAGATGGG | -0.192
GAGTCGGC | 0.00136
AAATAAAT | 0.329
CCACACGG | -0.0635
AAAGTTCA | -0.00163

Sequence | PBM E-score
AATTCCGC | 0.192
GCCGTTAA | 0.092
GGCAGAAA | 0.0918
ATATTATC | 0.223
TGAGTTAA | -0.00085
CTCCGGCC | 0.376
GCTCGGCC | -0.204
ACTGAGAC | 0.00875
GACCGAAC | 0.0271
CGGGTTGA | -0.223
AGGACTCA | -0.114
CTCGGAGA | 0.419
GAATATTA | 0.255
CCCGAAGA | -0.0672
AAATTAAA | 0.333
CTTCGGAA | 0.335
GCAACTAC | 0.0638
GCGTACTA | -0.0972
GCGCCCGA | -0.17
CTTAAAGC | -0.0652
AAAATTAT | 0.351
TAATATTA | 0.313
CCGAGTTC | 0.0827
AGTAAACG | -0.0776
TAATTTAA | 0.283

Sequence | PBM E-score
GGGACTAC | -0.162
CGGACTGA | 0.298
AAGAAAAG | 0.116
CTCCGGTA | 0.413
CATTGCTC | 0.1
ACTCCTAG | -0.0737
GCCTTGGA | -0.0418
ACGGACGA | 0.1
AGCTGCAG | 0.0539
ACCGGATC | 0.0878
CCTTAAAA | 0.0539
CAGACGAA | 0.298
AAGTCCAT | 0.0246
AGTCCCAG | -0.199
ACTACAAG | 0.0409
GTCACGAC | -0.0628
AAAACAAG | 0.0776
CAGGTCAC | -0.398
CAGGTTGC | -0.135
CGATCCTC | -0.124
AGTTCGGG | 0.0543
ACTCCTGC | 0.0597
CCAACGGA | 0.207
TTATCCAA | 0.3
AATAGAGC | 0.0828

Sequence | PBM E-score
GTTTATTA | 0.302
GCCTCGGA | 0.198
CCACTCCC | -0.254
TATCCGAA | 0.304
TCCCGGAA | 0.228
CAGTCACA | -0.17
GAACCCTC | -0.17
CATATATA | 0.299
CCACGGAA | 0.178
ATTGTATA | 0.311
ATCGATCA | 0.0202
AGCCTAAC | -0.192
ATACGTTC | -0.101
CGCCGGGA | -0.203
GCATCGGC | -0.241
GGAGGTGA | 0.0437
CAAGCCAA | -0.059
CTCGGACC | 0.368
TCGGTGAA | 0.0263
CGGACTCC | 0.475
GCCCAAAA | -0.0622
CTAGATGA | -0.0501
CGAGTTCA | -0.149
CCAGGATC | -0.201
AGGAGGAG | -0.183

Sequence | PBM E-score
AGGGACTC | -0.186
AATGGATC | 0.0349
GCTCGCAA | -0.101
AGATTTAA | 0.00422
CAAAATTA | 0.241
CGCTCCGA | 0.317
AACTACAT | 0.141
GTCCGCGA | 0.347
GTAACGTA | 0.0551
TAACAGGA | 0.0331
GAATCGCA | -0.0351
GGAACCTA | -0.00606
AAAAGATG | 0.0556
CGCTCCCA | -0.0881
CCGGGTAA | 0.136
ATGGTGTC | -0.14
AATCCGAG | 0.0276
ATCGGACG | 0.0416
CGGACATA | 0.433
AGCCAAAT | 0.14
AATAAATT | 0.237
GATTCGGC | 0.0544
GATACGGC | -0.104
AGAACTAC | 0.0481
AGAGAGTA | -0.0447

Sequence | PBM E-score
ATCCGGAC | 0.362
ATGATTTA | 0.222
AGGAAAGA | 0.0593
CGTTCGTA | 0.15
GCCGGAGC | 0.284
CAGTCCGG | 0.353
GCCCGGAC | 0.328
CCATTCGG | 0.00649
AATGTCCT | -0.0934
CTGGATTA | 0.0735
AAATGATC | 0.105
AAGTCCTC | 0.0867
CGAGTCCA | -0.139
ACCGATAA | 0.18
ATAAAGAG | 0.0458
TCGGAGCA | 0.3
GATAAATA | 0.325
GAGGAGTA | -0.0389
GTTCCGAA | 0.267
TGAGTAAA | 0.0705
AGCCAGCG | -0.249
AGAGTCCA | -0.0986
CGTACTCC | 0.348
AATTTATA | 0.276
AAATTTAA | 0.318

Sequence | PBM E-score
AATTGGAT | 0.131
CGCCCGGA | 0.361
AGGACTTA | -0.0276
GGCCAGCA | -0.168
ATGCTAGA | 0.0093
CAAGTCAG | -0.0539
CGCCGGTC | -0.0721
CAGAAGGG | -0.238
GTCTTAAA | 0.00721
GCATCAAA | 0.14
CACCGGTG | 0.0775
CTTCCGGA | 0.347
GCGGAGAC | 0.183
TCCGATAA | 0.387
GACGCCTC | -0.125
ATAACGGA | 0.341
ACTAAAAA | 0.353
CCCGGACC | 0.339
GTCCCAAC | -0.138
CCCTCCGA | 0.0492
AAAAAATA | 0.242
CCGACACC | -0.0623
AAGGGATG | -0.0899
ATGAACCC | 0.00896
CAGTCCCG | -0.0578

Sequence | PBM E-score
ATTGAGTG | 0.0241
CGTAGCAG | -0.128
CGCACATC | -0.156
CGCCGAGA | 0.0729
AAATTATA | 0.351
ACGGAGTC | 0.46
CATAACGC | -0.00576
CTTCGGGC | -0.277
AGAGTTCA | -0.0646
ACCGTAGA | 0.0336
ACAATCGG | 0.259
AGAGTAGA | 0.163
GCAGGGAA | 0.0261
AGATCATA | 0.155
ACGGAGAT | 0.435
CGCCGGAA | 0.132
ATTAAATG | 0.243
ACTTCCGA | 0.245
TTAGCCAA | -0.0233
AGATGAGC | -0.0376
ATTTAACG | 0.298
CTCCGTAC | 0.331
AGAAACCT | 0.149
GAGAAGGC | -0.0615
CAGTTGCA | -0.0927

Sequence | PBM E-score
CCTAATTA | 0.039
AATCACAT | 0.139
ACCACCGT | -0.0843
AATTTTAA | 0.295
CGATTCCA | 0.0585
AAGGGGGA | -0.0309
AAGCGACC | 0.0829
GAGGCTCC | 0.0186
CAGAGAAG | -0.0543
GTTTCGAA | 0.0889
ATTACGGA | 0.353
CGTCCGTC | -0.154
CAAACTTA | 0.196
AATTTCTA | 0.285
ATTATTTG | 0.319
GGCCGATA | -0.152
AATAAATA | 0.374
TCCGTCCA | 0.316
AGCCGTGA | -0.0248
CTCCGATC | 0.38
TATTCGGA | 0.352
GAGTGATA | 0.13
AACTCCCC | -0.0339
CCTTAGGA | -0.0422
CGGAGCTA | 0.385

Sequence | PBM E-score
TATAAATA | 0.343
CAATTTCA | 0.00344
AATGATAG | 0.251
CGATGCTC | 0.156
GATATTGA | 0.234
AATGGCAA | 0.0477
ATCAAGAT | 0.158
CTGACCTC | -0.121
CCTCGGAA | 0.215
AATATTAA | 0.263
AGCCCGGG | 0.0766
GACACTCC | 0.314
CCTCGGCG | -0.0382
GCTCTGCC | -0.128
CAAAGTCC | 0.282
AATCAGAT | 0.0945
AACCAACC | -0.178
ACCCCCGG | -0.0829
CTAATAAC | 0.14
AGTGTGGA | 0.0491
ACCACTCT | -0.157
GTGCGGAA | 0.0942
AATCCGGG | 0.103
ATTTTCGG | 0.345
GCCCCGGA | 0.29

Sequence | PBM E-score
CCCGGATC | 0.213
AGGGCTGA | -0.161
CGCCATTA | 0.0246
AAGATAGG | 0.013
GTTGAAAA | 0.104
AGAGTGGA | -0.0219
CTCTCGGC | -0.0324
AATTGTCT | -0.0132
CAATCTCA | -0.0455
ATCCGATA | 0.215
CAGGTCCG | 0.438
CCGGGAGC | -0.0765
AATACAAA | 0.348
CACTCCAA | 0.0306
CTGTGCAC | -0.277
CACTCCCG | -0.0356
AAGCGCGC | 0.105
GAATTCAC | 0.0262
ACTATTTG | 0.252
GTGGGGAA | 0.0142
ATATAGGA | 0.0279
TACTCCAA | -0.0372
ATGCGCTA | -0.0278
CGACTCCG | 0.47
GTATAAAA | 0.317

Sequence | PBM E-score
AGTGGCCA | -0.202
TCTTAGAA | 0.283
AATCCGAC | 0.0553
GCGGAGAA | 0.279
ATCCGTCA | 0.0376
ACACCCTA | -0.127
AACTCGAA | -0.0516
ATAAGTTC | 0.261
ACGGTCCT | -0.258
CTGAACAC | -0.0309
GCAATTGC | -0.0673
ACGGAGAC | 0.232
AGCTCCGA | 0.464
GGACTTAC | 0.352
AGGATAAT | 0.113
TATATAAA | 0.248
AATGATAA | 0.299
AATCTCCT | 0.147
AGCGGAGC | 0.137
AGTAGAGG | -0.308
